DAGLB inhibitor: diacylglycerol lipase beta (human) inhibition | Q8NCG7 | HEK293T DAGLB membrane lysate, EnzChek fluorogenic substrate | inhibition, % at 5.17 µM | hit rate 0.059% among 340,000; in the data active = inhibition above about 34%;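 note: 0% = enzyme with vehicle and 100% = wells lacking enzyme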
ATG4B inhibitor: inhibitors of human ATG4B cysteine protease; Q9Y4P1; hit rate 0.51% among 340,000; inhibition, % at 8.33 µM; AID 504462; ATG4B cleavage of LC3-PLA2, NBD-HPC fluorescence, 1 h; in the data active = inhibition above about 40%
pPAFAH inh: pPAFAH (human) enzyme inhibition; hit rate 1.5% among 330,000; AID 463082; inhibition, % at 3.39 µM; Q13093; recombinant pPAFAH, FP-rhodamine probe fluorescence polarization;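 active = inhibition above the mean inhibition across the screen plus 3 SD, cut at about 25% in these data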;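 note: inhibitors block binding of the rhodamine activity-based probe so polarization drops; 0% = enzyme with DMSO and 100% = wells lacking pPAFAH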
PAFAH1B3 FP inh: inhibitors of human PAFAH1B3. inhibition, % at 3.39 µM. hit rate 0.28% among 340,000. recombinant PAFAH1B3, FP-rhodamine probe, fluorescence polarization. AID 492972;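 active = inhibition above the screen-wide average of all tested compounds plus 3 SD, cut at about 25% in these data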;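 note: 0% = enzyme with DMSO only and 100% = wells lacking PAFAH1B3 protein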
Target sequence (Q15102 whole entry, looked up): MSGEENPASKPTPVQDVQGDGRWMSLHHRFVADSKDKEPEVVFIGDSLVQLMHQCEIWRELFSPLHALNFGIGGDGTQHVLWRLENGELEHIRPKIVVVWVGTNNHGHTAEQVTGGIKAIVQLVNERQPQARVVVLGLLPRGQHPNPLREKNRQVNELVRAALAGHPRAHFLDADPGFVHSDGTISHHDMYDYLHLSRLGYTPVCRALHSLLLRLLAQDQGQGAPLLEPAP
PAFAH1B2 inh: blocks human PAF acetylhydrolase 1b catalytic subunit 2; P68402; recombinant PAFAH1B2, FP-rhodamine activity probe, fluorescence polarization; inhibition, % at 3.39 µM; hit rate 1.2% among 340,000; AID 492953;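 active = inhibition above the mean of all tested compounds plus 3 SD, cut at about 24% in these data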;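 note: 0% = enzyme with DMSO and 100% = wells lacking PAFAH1B2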
Target sequence (P68402 whole entry, looked up): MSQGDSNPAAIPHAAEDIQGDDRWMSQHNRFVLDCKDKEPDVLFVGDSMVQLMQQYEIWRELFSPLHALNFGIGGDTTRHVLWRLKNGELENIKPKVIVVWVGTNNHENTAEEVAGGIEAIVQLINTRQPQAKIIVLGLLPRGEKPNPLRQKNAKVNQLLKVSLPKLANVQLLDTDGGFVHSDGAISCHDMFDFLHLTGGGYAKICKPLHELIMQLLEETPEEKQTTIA
PAFAH2 FP inh: inhibitors of human PAFAH2; AID 492956; hit rate 0.99% among 340,000; inhibition, % at 3.39 µM; Q99487; recombinant PAFAH2, FP-rhodamine activity probe, fluorescence polarization;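 active = inhibition above the mean over all tested compounds plus 3 SD, cut at about 30% in these data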;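 note: inhibitors block probe labeling of enzyme so polarization drops; 0% = enzyme with DMSO and 100% = wells lacking PAFAH2 protein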
pPAFAH FP conf: pPAFAH (human) inhibition, confirmed | shares compounds with pPAFAH inh | recombinant pPAFAH, FP-Rh probe fluorescence polarization | inhibition, % at 3.39 µM | hit rate 72% among 2,300 | AID 463230;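 active = mean inhibition of the triplicate above the hit cutoff set for the earlier primary screen, cut at about 25% in these data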;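 note: 0% = enzyme with DMSO and 100% = wells lacking pPAFAH enzyme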
Starred values were filed as active, the others as inactive; x = no result given. A selection: hits, their analogues and other compounds. The true share with any hit is near 3%.

SMILES | DAGLB inhibitor | ATG4B inhibitor | pPAFAH inh | PAFAH1B3 FP inh | PAFAH1B2 inh | PAFAH2 FP inh | others
O=C1C=CC(=O)C2C1C1(Cl)C(Cl)=C(Cl)C2(Cl)C1(Cl)Cl (centres undefined) | 2 | 16 | x | 5 | -2 | 0
c1cc2c(cc1NC1=NCCO1)CCCC2 | -2 | 2 | x | -1 | 3 | 8
O=C(NCC1=C(c2ccc3ccccc3c2)C[C@@H]2CC[C@H]1N2Cc1ccco1)c1nccs1 | 2 | x | x | x | x | x
CC(C)c1ccc(N2C(=O)NC(=O)/C(=C\C=C\c3ccco3)C2=O)cc1 | x | 4 | 29* | x | x | x
CCC(C)C1NC(=O)C(NC(=O)C(CC(C)C)N(C)C(=O)C2CCCN2C(=O)C(C)O)C(C)OC(=O)C(Cc2ccc(OC)cc2)N(C)C(=O)C2CCCN2C(=O)C(CC(C)C)NC(=O)[C@H](C)C(=O)[C@H](C(C)C)OC(=O)CC1O (some centres undefined) | -8 | 9 | x | 15 | 0 | 6
Cc1cccc(OCCn2cccc2/C=C2/C(=O)NC(=O)N(Cc3ccco3)C2=O)c1 | x | 0 | 22 | x | x | x
Nc1c(Br)cc2c3c(cccc13)-c1ccccc1-2 | x | -5 | x | x | x | x
CCN(CC)c1ccc(N=Cc2c(O)n(-c3ccccc3C)c(=O)[nH]c2=O)cc1 | 7 | -24 | 38* | 9 | -8 | 6 | pPAFAH FP conf=7
CCCOc1ccccc1C1SCC(=O)Nc2c1c(=O)[nH]n2C(C)CCC (centres undefined) | 0 | -9 | -3 | 9 | 2 | 5
COc1ccccc1N1C(=O)NC(=O)/C(=C/c2ccc([N+](=O)[O-])s2)C1=O | x | -6 | 51* | x | x | x | pPAFAH FP conf=42*
O=C(Cn1ncc2c3ccccc3n(Cc3cccc(Cl)c3)c2c1=O)N1CCC2(CC1)OCCO2 | -2 | -15 | 40* | 14 | 5 | 19 | pPAFAH FP conf=37*
CC1CCC(C)(NS(=O)(=O)OCC(Cl)(Cl)Cl)CC1 (centres undefined) | -15 | -9 | 33* | 7 | 45* | 9
COC(=O)C1=C(c2ccc(F)cc2OCc2ccccc2)C[C@@H]2CC[C@H]1N2C(=O)NCc1cccc(C(F)(F)F)c1 | -16 | 16 | 3 | -3 | -7 | 0
COc1cc2c(cc1OC)C13CCN4CC5CCOC6CC(=O)N2C1C6C5CC43 (centres undefined) | -4 | -6 | x | 9 | 6 | 0
O=P(O)(O)CN1CCNCCN(CP(=O)(O)O)CCNCC1 | 5 | 0 | x | 12 | 3 | -3
O=c1[nH]c(O)c(C=Nc2ccccc2[N+](=O)[O-])c(=O)[nH]1 | x | x | 4 | x | x | x
CC1CCCN(c2ccc(C(=O)N3CCC4(CC3)OCCO4)cc2[N+](=O)[O-])C1 (centres undefined) | 4 | 1 | 45* | 7 | 2 | -1 | pPAFAH FP conf=59*
O=C(NN=Cc1ccc(N(CCCl)CCCl)cc1)C(=O)c1c[nH]c2ccccc12 | 3 | -10 | x | -19 | -12 | -9
O=C1NC(=O)N(Cc2ccco2)C(=O)/C1=C/c1ccc(-c2cccc([N+](=O)[O-])c2)o1 | 28 | 9 | 66* | 6 | 4 | 37* | pPAFAH FP conf=36*
N[C@@H](CCl)C(=O)O | 2 | -9 | -2 | 4 | 1 | 0
CCN(CC)c1ccc(N=Cc2c(O)n(-c3ccccc3)c(=O)[nH]c2=O)cc1 | 2 | -4 | 49* | 2 | 3 | 4 | pPAFAH FP conf=-4
CCOC(=O)c1cccc([P+](=O)O)c1 | 6 | 6 | 3 | 5 | 3 | -5
CC(C)[C@@]1(NC(=O)[C@@H]2C[C@@H]3c4cccc5[nH]cc(c45)C[C@H]3N(C)C2)O[C@@]2(O)[C@@H]3CCCN3C(=O)[C@H](Cc3ccccc3)N2C1=O | 0 | -19 | 3 | 8 | 3 | -2
Cc1ncoc1C(=O)NCC1=C(c2ccc(S(C)(=O)=O)cc2)C[C@@H]2CC[C@H]1N2Cc1ccco1 | 1 | x | x | x | x | x
COc1ccc(N2C(=O)NC(=O)/C(=C/c3ccc([N+](=O)[O-])s3)C2=O)cc1 | x | -3 | 44* | x | x | x | pPAFAH FP conf=47*
CN1C(=O)NC(=O)C(N=Nc2ccc(Cl)cc2)C1=O (centres undefined) | -3 | 3 | x | 4 | 1 | 2
COc1ccc(N2C(=O)NC(=O)/C(=C\c3ccc([N+](=O)[O-])s3)C2=O)cc1 | 14 | 4 | 38* | 24 | 21 | 27 | pPAFAH FP conf=35*
Cc1ccc(C(=O)COC(=O)Cc2ccccc2)cc1 | -13 | 5 | 8 | 1 | 9 | -1
Oc1ccc(/C=N/NP(=S)(c2ccccc2)c2ccccc2)c(O)c1O | 6 | -10 | 41* | 8 | -3 | 7 | pPAFAH FP conf=63*
